“And” between values parts separate entries of the source, which are not always exact repeats. Equal values may be shown once. Records with an inconclusive call do not appear. The source made the active and inactive calls. Unless noted, calls follow the shape of the dose curve; as a rule, active = well fitted curve in the direction sought with a large enough effect; inconclusive = small, poorly fitted or top-dose-only effect, or another doubt; inactive = no such curve, though single readings can be large; an effect the other way counts as inactive or inconclusive.
Experiments:
[1] = Cellular Toxicity (caspase-3) HepG2 (AID 654);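 also: cells exposed to compound for 16 hours before reading; 0% = DMSO alone and 100% = caspase signal from 100 µM tamoxifen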
Method in brief: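 Caspase 3/7 activation is measured as a luminescence increase (aminoluciferin substrate) after 16 h compound exposure of human hepatocarcinoma HepG2 cells. AC50 values are Hill fits, scaled between DMSO baseline and 100 uM tamoxifen stimulation.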

[2] = Cellular Toxicity (caspase-3) Jurkat (AID 655); conditions: Jurkat caspase-3 activation, luminescence, DMSO = 0%, tamoxifen = 100%; at 92.2 µM (top of the series);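 also: cells exposed to compound for 16 h at 37 °C before reading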
Method in brief: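 5000 Jurkat cells/well; compound 16 hr, 37 °C; Caspase-Glo 3/7 added, 20 min RT; luminescence read. Norm: DMSO = 0%, tamoxifen 100 uM = 100%. AC50, Hill model.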

[3] = Cellular Toxicity (caspase-3) HUV-EC-C (AID 656)
Method in brief: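 qHTS; HUV-EC-C, 1000 cells/well; 5 hr settle, 16 hr cmpd, 37°C; Caspase-Glo 3/7, 20 min RT; luminescence. Norm: DMSO = 0%, tamoxifen 100 uM = 100%. Hill-fit AC50.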

[4] = Cellular Toxicity (caspase-3) SHSY5Y (AID 657);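 also: cells exposed to compound for 16 hours at 37 °C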
Method in brief: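 qHTS, SH-SY5Y, 1500 cells/well, 5 h pre-incubation 37 °C; compound 16 h 37 °C; Caspase-Glo 3/7 1 h RT; luminescence. Norm.: DMSO = 0, 10 uM staurosporine = 100%. Hill fit → AC50.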

[5] = Cellular Toxicity (caspase-3) BJ (AID 658);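 also: cells exposed to compound for 16 hours; 0% = DMSO basal and 100% = 10 µM staurosporine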
Method in brief: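 Caspase-Glo 3/7 luminescence, read 1 hr after reagent at room temperature, in normal BJ fibroblasts exposed 16 hours at 37 °C. AC50 values from Hill-equation concentration-response, scaled between DMSO basal and 10 uM staurosporine as 100%.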

[6] = Cellular Toxicity (caspase-3) MRC-5 (AID 659);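 also: 0% = DMSO basal and 100% = 10 µM staurosporine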
Method in brief: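 Luminescent Caspase-Glo 3/7 read-out (1 h, room temperature) after a 16 h, 37 °C compound exposure of MRC-5 lung fibroblasts at 1500 cells/well. Concentration-response AC50 from Hill equation; 0% DMSO, 100% 10 uM staurosporine.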

[7] = Cellular Toxicity (caspase-3) Mesangial (AID 660);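 also: combined caspase 3 and 7 activity read by Caspase-Glo luminescence; cells exposed to compound for 16 h before the caspase read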
Method in brief: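 Caspase 3/7 activation measured by Caspase-Glo 3/7 luminescence (20 min, room temperature) following 16 h exposure of mesangial cells (1000/well); AC50 from Hill-equation fit, normalized to DMSO and 100 uM tamoxifen.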

[8] = Cellular Toxicity (caspase-3) SK-N-SH (AID 661);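 also: cells exposed to compound for 16 hours; 0% = DMSO basal and 100% = 10 µM staurosporine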
Method in brief: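 Caspase 3/7 activation was read by luminogenic substrate cleavage after 16 hour treatment of SK-N-SH cells. Signal was scaled between DMSO and 10 uM staurosporine, and concentration-response data were fitted with the Hill equation for AC50.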

[9] = Cellular Toxicity (caspase-3) H-4-II-E (AID 663); conditions: Potency: caspase-3 activation;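 also: cells exposed to compound for 16 hr before readout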
Method in brief: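 Caspase 3/7 activation measured by luminescent aminoluciferin substrate cleavage after 16 hr compound treatment of H-4-II-E cells in complete medium. Increase normalized between DMSO (basal) and 100 uM tamoxifen (100%); Hill-equation AC50 from concentration-response.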

[10] = Cellular Toxicity (caspase-3) Renal Proximal Tubule (AID 667);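 also: cells exposed to compound for 16 hours at 37 °C before detection; 0% = DMSO basal and 100% = 10 µM staurosporine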
Method in brief: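 AC50 derived by standard Hill fit of concentration-response data, normalized between DMSO basal and 10 uM staurosporine as 100% stimulation. Cells: primary rat kidney proximal tubule, 16 h treatment at 37 °C.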

[11] = Cell Viability - LYMP2-001 (AID 921);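 also: cells exposed to compound for 24 h at 37 °C; 0% = DMSO only and full inhibition = tetraoctylammonium bromide control wells; nearly all actives have a fitted effect of over 70% in size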
Method in brief: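 Steps: seed 2500 lymphoblastoid cells/well; 5 hr, 37 C; add compound; 24 hr, 37 C; CellTiter-Glo reagent, 30 min room temperature; read luminescence. Concentration-response modeled by Hill equation for AC50.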

[12] = MultiTox-Fluor Cytotoxicity Assay - LYMP1-001 - Dead Cells (AID 946)
Method in brief: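 Cytotoxicity as increased dead-cell protease fluorescence (bis-AAF-R110, 485/520 nm), read 60 min after MultiTox-Fluor reagent. Human lymphoblastoid line exposed 16 h; Hill-fitted AC50, with DMSO as 0% and 15 uM tetraoctylammonium bromide as 100%.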

[13] = Cell Viability - LYMP1-002 - Assay at 16 hr (AID 948);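 also: 0% = DMSO alone and full effect = 92 µM tetraoctylammonium bromide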
Method in brief: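 Seed 2500 LYMP1-002 cells per well in complete medium and hold 5 hr at 37 C. Add compound across a concentration series and incubate 16 hr at 37 C. Add CellTiter-Glo, wait 30 min at room temperature, read luminescence.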

[14] = MultiTox-Fluor Cytotoxicity Assay - LYMP1-002 - Live Cells (AID 955);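 also: cells exposed to compound for 16 hours; % is scaled to controls: 0 for no effect and ±100 for the full control effect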
Method in brief: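 After 16 h compound exposure at 37 C, live LYMP1-002 lymphoblastoid cells (2500/well) were quantified by cleavage of cell-permeant GF-AFC substrate, read at 405/510 nm after 60 min. Concentration-response fitted with Hill equation for AC50.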

[15] = MultiTox-Fluor Cytotoxicity Assay - LYMP1-003 - Dead Cells (AID 961); also: nearly all actives have a fitted effect of over 70% in size
Method in brief: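 Dead-cell protease release, detected as bis-AAF-R110 fluorescence at 485/520 nm, was measured in LYMP1-003 cells after 16 h compound treatment at 37 C. AC50 values came from Hill-modeled qHTS curves normalized to DMSO (0%) and 15 uM tetraoctylammonium bromide (100%).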

[16] = target: Glucocorticoid receptor (Homo sapiens) (UniProt P04150); assay: qHTS assay for small molecule agonists of glucocorticoid receptor signaling (AID 588532; active = well fitted curve in the direction sought with a large enough effect in the signal ratio, with a control signal flat; the % refers to the signal ratio;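 also: 100% = dexamethasone at 0.1 µM and 0% = DMSO only wells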); conditions: HeLa MMTV-bla, beta-lactamase ratio, agonist, 18 h; hits give high values; percent of dexamethasone control, DMSO zero
Method in brief: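 Agonist-mode qHTS: GRE-driven beta-lactamase in HeLa cells exposed 18 h to titrated compounds (up to 92 uM), then CCF4 ratio read after 2 h at RT; Hill-fitted EC50, efficacy relative to 0.1 uM dexamethasone.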

[17] = target: Peroxisome proliferator-activated receptor gamma (Homo sapiens) (UniProt P37231); assay: qHTS assay for small molecule agonists of peroxisome proliferator-activated receptor gamma signaling (AID 588536; active = well fitted curve in the direction sought with a large enough effect in the signal ratio, with a control signal flat, not every such curve was filed as active; the % refers to the signal ratio;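 also: 0% = DMSO basal wells and 100% = rosiglitazone at 2 µM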)
Method in brief: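 This is an agonist-mode beta-lactamase reporter assay in HEK293 PPAR-gamma-UAS-bla cells with 1% charcoal/dextran FBS. Compound titrations ran 16 h at 37 C before CCF4 detection. EC50 and efficacy are Hill fits scaled to 2 uM rosiglitazone (100%) and DMSO basal.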

[18] = target: Voltage-gated inwardly rectifying potassium channel KCNH2 (Homo sapiens) (UniProt Q12809); assay: qHTS Assay for Small Molecule Inhibitors of the Human hERG Channel Activity (AID 588834);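 also: top concentration of the series differs between compounds; % is scaled to controls: 0 for no effect and ±100 for the full control effect; lower thallium flux fluorescence means stronger hERG block; nearly all actives have a fitted effect of over 50% in size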
Method in brief: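 Step 1: BacMam hERG transduction of U2OS, 4 hrs RT. Step 2: overnight 37 °C, plate 2000 cells/well, 4 hr. Step 3: FluxOR load, compound 10 min, stimulate, read fluorescence.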

[19] = qHTS assay for small molecule antagonists of the retinoid-related orphan receptor gamma (ROR-gamma) signaling pathway - cell viability counter screen (AID 720652; active = well fitted curve in the direction sought with a large enough effect in the repeat runs; an effect the other way counts as inactive or inconclusive;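 also: CHO reporter cells with doxycycline-induced ROR-gamma expression; compound exposure lasted 16 hr before ATP read; % is scaled to controls: 0 for no effect and ±100 for the full control effect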)
Method in brief: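 Cytotoxicity counter screen: intracellular ATP (CellTiter-Glo luminescence) measured in the doxycycline-induced CHO RORE-luciferase reporter line after 16 hr compound exposure at 37 C, 5% CO2.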

[20] = target: Nuclear receptor subfamily 1 group I member 2 (Rattus norvegicus) (UniProt Q9R1A7); assay: qHTS assay for small molecule activators of the rat pregnane X receptor (rPXR) signaling pathway (AID 651751; call rule not given here; also: 0% is about no effect); conditions: rPXR reporter cells, luciferase (One-Glo), 24 h
Nuclear receptor subfamily 1 group I member 2 (Rattus norvegicus), sequence (Q9R1A7 whole entry, looked up): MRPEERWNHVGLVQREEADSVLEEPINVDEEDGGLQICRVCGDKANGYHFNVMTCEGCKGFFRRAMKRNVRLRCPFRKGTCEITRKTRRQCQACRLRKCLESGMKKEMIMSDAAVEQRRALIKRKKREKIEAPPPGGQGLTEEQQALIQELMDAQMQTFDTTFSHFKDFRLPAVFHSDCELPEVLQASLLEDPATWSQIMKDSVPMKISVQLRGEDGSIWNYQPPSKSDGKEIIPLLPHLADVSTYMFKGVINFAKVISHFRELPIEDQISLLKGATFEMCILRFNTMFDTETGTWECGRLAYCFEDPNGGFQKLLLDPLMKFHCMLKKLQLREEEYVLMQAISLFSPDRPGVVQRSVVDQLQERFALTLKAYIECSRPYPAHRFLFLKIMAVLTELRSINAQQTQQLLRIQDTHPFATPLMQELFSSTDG

Peroxisome proliferator-activated receptor gamma (Homo sapiens), sequence (P37231 whole entry, looked up): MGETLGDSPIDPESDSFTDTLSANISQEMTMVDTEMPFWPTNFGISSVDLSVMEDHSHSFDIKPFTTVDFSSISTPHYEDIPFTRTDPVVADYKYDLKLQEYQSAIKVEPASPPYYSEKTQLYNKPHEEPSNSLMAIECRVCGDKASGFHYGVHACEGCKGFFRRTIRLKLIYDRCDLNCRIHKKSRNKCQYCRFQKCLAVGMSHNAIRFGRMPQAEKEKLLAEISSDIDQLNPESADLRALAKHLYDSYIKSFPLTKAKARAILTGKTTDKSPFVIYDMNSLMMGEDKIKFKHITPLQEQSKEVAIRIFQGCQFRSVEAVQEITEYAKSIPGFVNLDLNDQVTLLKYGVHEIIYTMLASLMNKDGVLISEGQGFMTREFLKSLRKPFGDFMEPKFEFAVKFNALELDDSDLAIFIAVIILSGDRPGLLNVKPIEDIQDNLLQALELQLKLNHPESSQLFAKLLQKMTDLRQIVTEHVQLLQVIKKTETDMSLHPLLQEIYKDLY
Glucocorticoid receptor (Homo sapiens), sequence (P04150 whole entry, looked up): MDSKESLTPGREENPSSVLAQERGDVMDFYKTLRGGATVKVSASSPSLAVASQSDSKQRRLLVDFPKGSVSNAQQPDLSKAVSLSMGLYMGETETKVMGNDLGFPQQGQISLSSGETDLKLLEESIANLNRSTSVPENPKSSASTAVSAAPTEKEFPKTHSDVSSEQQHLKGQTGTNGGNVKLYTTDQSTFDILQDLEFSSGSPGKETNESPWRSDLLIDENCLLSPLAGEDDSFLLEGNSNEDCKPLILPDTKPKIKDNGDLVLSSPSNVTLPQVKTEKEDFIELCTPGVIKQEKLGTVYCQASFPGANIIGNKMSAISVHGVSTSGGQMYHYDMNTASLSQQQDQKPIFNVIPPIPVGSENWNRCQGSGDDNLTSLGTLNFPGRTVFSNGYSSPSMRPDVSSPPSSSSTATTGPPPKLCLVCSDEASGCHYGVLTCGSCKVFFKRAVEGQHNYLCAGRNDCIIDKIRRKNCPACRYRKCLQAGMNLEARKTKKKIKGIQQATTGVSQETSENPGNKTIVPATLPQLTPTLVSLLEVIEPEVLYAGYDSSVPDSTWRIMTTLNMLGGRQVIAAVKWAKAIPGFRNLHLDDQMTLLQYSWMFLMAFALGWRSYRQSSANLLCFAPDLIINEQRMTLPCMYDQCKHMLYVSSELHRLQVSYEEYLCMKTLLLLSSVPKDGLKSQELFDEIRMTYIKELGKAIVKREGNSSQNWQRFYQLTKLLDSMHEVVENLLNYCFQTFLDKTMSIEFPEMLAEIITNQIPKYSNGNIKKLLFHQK
Voltage-gated inwardly rectifying potassium channel KCNH2 (Homo sapiens), sequence (Q12809 whole entry, looked up): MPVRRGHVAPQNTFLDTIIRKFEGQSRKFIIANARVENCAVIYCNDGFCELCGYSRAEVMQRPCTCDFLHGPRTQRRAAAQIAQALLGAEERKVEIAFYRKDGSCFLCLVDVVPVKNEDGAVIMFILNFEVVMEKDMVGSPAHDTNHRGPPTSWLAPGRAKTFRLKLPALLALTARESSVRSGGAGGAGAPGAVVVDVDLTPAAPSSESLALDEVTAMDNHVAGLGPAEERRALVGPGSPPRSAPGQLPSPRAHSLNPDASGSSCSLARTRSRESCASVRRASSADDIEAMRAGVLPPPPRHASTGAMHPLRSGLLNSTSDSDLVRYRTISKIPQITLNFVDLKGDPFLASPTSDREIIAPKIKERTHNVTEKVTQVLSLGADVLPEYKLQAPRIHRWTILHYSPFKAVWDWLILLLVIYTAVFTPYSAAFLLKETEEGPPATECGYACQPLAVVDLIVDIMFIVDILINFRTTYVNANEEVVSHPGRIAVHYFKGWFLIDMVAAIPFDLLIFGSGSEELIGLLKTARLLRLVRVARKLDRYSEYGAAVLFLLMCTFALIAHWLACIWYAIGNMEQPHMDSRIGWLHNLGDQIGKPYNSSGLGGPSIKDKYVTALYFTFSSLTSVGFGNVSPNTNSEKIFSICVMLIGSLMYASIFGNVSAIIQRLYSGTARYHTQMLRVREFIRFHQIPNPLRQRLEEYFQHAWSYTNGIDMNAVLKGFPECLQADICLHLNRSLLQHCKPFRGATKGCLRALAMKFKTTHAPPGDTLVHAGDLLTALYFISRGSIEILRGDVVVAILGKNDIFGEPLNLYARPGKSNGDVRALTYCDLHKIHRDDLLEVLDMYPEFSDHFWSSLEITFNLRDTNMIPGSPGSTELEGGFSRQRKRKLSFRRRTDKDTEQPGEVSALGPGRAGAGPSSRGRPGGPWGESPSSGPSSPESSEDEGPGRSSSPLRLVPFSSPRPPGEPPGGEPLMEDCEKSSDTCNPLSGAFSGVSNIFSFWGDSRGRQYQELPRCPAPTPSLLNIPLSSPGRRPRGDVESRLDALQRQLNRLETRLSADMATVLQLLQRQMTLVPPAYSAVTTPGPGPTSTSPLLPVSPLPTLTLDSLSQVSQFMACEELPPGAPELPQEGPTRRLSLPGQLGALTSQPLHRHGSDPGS

c1ccc2scnc2c1
inactive: outcome [1] | caspase-3 activation [2] -0.459% | outcome [3] | outcome [4] | outcome [5] | outcome [6] | outcome [7] | outcome [8] | Potency [9] | outcome [10] | Potency [11] | Potency [12] | Potency [13] | Potency [14] | Potency [15] | activation [16] -6.61% | outcome [17] | Potency [18] | Potency [19] | max response [20] -1.2%

O=C(O)c1ccccc1C(c1ccc(O)cc1)c1ccc(O)cc1
inactive: outcome [1] | caspase-3 activation [2] 1.36% | outcome [3] | outcome [4] | outcome [5] | outcome [6] | outcome [7] | outcome [8] | Potency [9] | outcome [10] | Potency [11] | Potency [12] | Potency [13] | Potency [14] | Potency [15] | activation [16] -2.81% and -6.49% | outcome [17] | Potency [18] | Potency [19] | max response [20] 0.601% and -3.77%

O[C@@H]([C@H](O)[C@@H](O)CBr)[C@@H](O)CBr
inactive: outcome [1] | caspase-3 activation [2] 0.213% | outcome [3] | outcome [4] | outcome [5] | outcome [6] | outcome [7] | outcome [8] | Potency [9] | outcome [10] | Potency [11] | Potency [12] | Potency [13] | Potency [14] | Potency [15] | outcome [17] | Potency [18] | Potency [19] | max response [20] 0.919%

O=S(=O)(O)c1ccccc1
inactive: outcome [1] | caspase-3 activation [2] 0.148% | outcome [3] | outcome [4] | outcome [5] | outcome [6] | outcome [7] | outcome [8] | Potency [9] | outcome [10] | Potency [11] | Potency [12] | Potency [13] | Potency [14] | Potency [15] | activation [16] -5.18% | outcome [17] | Potency [18] | Potency [19] | max response [20] 2.35%

O=C1CCc2ccccc2O1
inactive: outcome [1] | caspase-3 activation [2] 1.5% | outcome [3] | outcome [4] | outcome [5] | outcome [6] | outcome [7] | outcome [8] | Potency [9] | outcome [10] | Potency [11] | Potency [12] | Potency [13] | Potency [14] | Potency [15] | activation [16] -2.22% | outcome [17] | Potency [18] | Potency [19] | max response [20] 3.11%

CC1(C)S[C@@H]2[C@H](NC(=O)COc3ccccc3)C(=O)N2[C@H]1C(=O)O
inactive: activation [16] 10.3% | outcome [17] | max response [20] -0.437%

Cc1c(N=C=O)cccc1N=C=O
inactive: outcome [1] | caspase-3 activation [2] -0.0166% | outcome [3] | outcome [4] | outcome [5] | outcome [6] | outcome [7] | outcome [8] | Potency [9] | outcome [10] | Potency [11] | Potency [12] | Potency [13] | Potency [14] | Potency [15] | activation [16] -8.06% and -0.129% | outcome [17] | Potency [18] | Potency [19] | max response [20] -1.26% and -0.744%

CCCCC(CC)CN (configuration not stated)
inactive: outcome [1] | caspase-3 activation [2] -1.36% and 1.48% | outcome [3] | outcome [4] | outcome [5] | outcome [6] | outcome [7] | outcome [8] | Potency [9] | outcome [10] | Potency [11] | Potency [12] | Potency [13] | Potency [14] | Potency [15] | activation [16] -3.51% and -4.52% | outcome [17] | Potency [18] | Potency [19] | max response [20] 1.98% and 0.48%

— PubChem BioAssay (NCATS)
